We go through 25 compounds from PubChem BioAssay (Tox21).

Several values for one entry are separate records, joined by “and”; a condition that tells them apart may be missing. Identical values can stand only once. Records with an inconclusive call do not appear. Values without a mark were called inactive. Activity calls are given as the source filed them. Unless noted, the call rests on the fitted dose curve; in most records, active means well fitted curve in the direction sought with a large enough effect in the repeat runs; inconclusive means weak or mixed curves; inactive means no such curve, though single readings can be large; an effect the other way counts as inactive or inconclusive.

The nature of test [1]: qHTS assay to identify aromatase inhibitors - cell viability counter screen (AID 743084;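 further: cells stimulated with testosterone during compound exposure; nearly all actives have a fitted effect of over 55% in size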). (In qHTS, concentration-response curves come from the screen itself.)
The target of test [2] is Aryl hydrocarbon receptor (Homo sapiens) (UniProt P35869). Kind of test: qHTS assay to identify small molecule that activate the aryl hydrocarbon receptor (AhR) signaling pathway (AID 743085). Further: nearly all actives have a fitted effect of over 15% in size. Further: potency means the concentration at half of the fitted maximal effect.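 On activation: HG2L7.5c1 human HepG2 liver cells with stably integrated DRE-driven firefly reporter; series mostly up to about 70 µM.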 In a few lines:
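Stably transfected human liver carcinoma cells (HG2L7.5c1; 20 DRE-firefly luciferase) were incubated 5 h, dosed, and kept 24 h at 37C. Agonism was scored from increased luciferase luminescence.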

Test [3] is described as follows: qHTS assay to identify small molecule that activate the aryl hydrocarbon receptor (AhR) signaling pathway - cell viability counter screen (AID 743086).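 Further: HepG2 liver cells carrying the AhR DRE luciferase reporter; series mostly up to about 70 µM; nearly all actives have a fitted effect of over 45% in size.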 The essentials: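 HepG2-AhR-luc (HG2L7.5c1) cells, 4000/well, treated 24 h at 37 C with compound; viability measured as CellTiter-Fluor fluorescence after 30 min in the same wells as the luciferase read.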
Test [4] deals with Peroxisome proliferator-activated receptor gamma (Homo sapiens) (UniProt P37231). Kind of test: qHTS assay to identify small molecule agonists of the peroxisome proliferator-activated receptor gamma (PPARg) signaling pathway (AID 743094; active means well fitted activation curve with a large enough effect in the signal ratio in the repeat runs, not every such curve was filed as active; the % refers to the signal ratio). The essentials: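 Compounds dissolved in DMSO were added to PPARg UAS-bla HEK293H cells for 17 h at 37C, and reporter expression was quantified by fluorescence intensity after 1 h with LiveBLAzer B/G FRET substrate.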
Sequence of Peroxisome proliferator-activated receptor gamma (Homo sapiens) (P37231 whole entry, looked up): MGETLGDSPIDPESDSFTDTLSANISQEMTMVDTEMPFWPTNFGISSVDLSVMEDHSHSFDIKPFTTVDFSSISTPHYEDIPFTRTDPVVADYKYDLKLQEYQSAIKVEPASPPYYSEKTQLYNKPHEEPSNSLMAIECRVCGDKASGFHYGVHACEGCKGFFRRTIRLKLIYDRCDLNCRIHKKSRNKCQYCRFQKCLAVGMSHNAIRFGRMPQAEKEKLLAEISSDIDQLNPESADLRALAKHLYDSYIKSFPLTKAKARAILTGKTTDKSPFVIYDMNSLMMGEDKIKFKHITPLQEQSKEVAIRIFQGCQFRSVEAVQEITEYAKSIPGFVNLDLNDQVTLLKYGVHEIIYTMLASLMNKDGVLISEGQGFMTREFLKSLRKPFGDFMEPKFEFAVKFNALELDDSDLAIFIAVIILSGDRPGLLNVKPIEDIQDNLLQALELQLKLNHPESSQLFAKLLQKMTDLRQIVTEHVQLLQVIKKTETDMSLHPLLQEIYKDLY

Test [5] has the same target. The test is described as follows: qHTS assay to identify small molecule antagonists of the peroxisome proliferator-activated receptor gamma (PPARg) signaling pathway (AID 743191; calls by dose curve; further: series mostly up to about 63 µM; nearly all actives have a fitted effect of over 30% in size). In a few lines: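 GeneBLAzer PPARg UAS-bla HEK293H cells, 5 h post-plating, exposed to compounds 17 h at 37C. LiveBLAzer B/G FRET substrate added for 1 h at room temperature; beta-lactamase reporter read by fluorescence intensity.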

The nature of test [6]: qHTS assay to identify small molecule antagonists of the peroxisome proliferator-activated receptor gamma (PPARg) signaling pathway - cell viability counter screen (AID 743194). Further: nearly all actives have a fitted effect of over 55% in size. The essentials: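 Cytotoxicity counter screen in PPARg-bla HEK293H cells, same wells as reporter assay. Compounds plus 50 nM rosiglitazone (final) for 17 h at 37 C, then viability read by CellTiter-Glo luminescence.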

Test [7] in a line: qHTS assay for small molecule agonists of the antioxidant response element (ARE) signaling pathway (AID 743202; active means well fitted activation curve with a large enough effect in the signal ratio in the repeat runs, not every such curve was filed as active; the % refers to the signal ratio; further: potency means the concentration at half of the fitted maximal effect). The essentials: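 Agonist mode reporter screen: HepG2 cells with ARE-controlled beta-lactamase are incubated with test compounds for 16 h at 37 C, and beta-lactamase activity is measured as fluorescence of cleaved B/G FRET substrate.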
Test [8] can be described thus: qHTS assay for small molecule agonists of the antioxidant response element (ARE) signaling pathway - cell viability counter screen (AID 743203; calls by dose curve; further: nearly all actives have a fitted effect of over 55% in size). In a few lines: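 Following 16 hrs of compound treatment at 37C, HepG2 cells with an ARE-controlled beta-lactamase gene were lysed with CellTiter-Glo. Luminescence was read after 30 min at room temperature.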
The nature of test [9]: qHTS assay for small molecule activators of the heat shock response signaling pathway - cell viability counter screen (AID 743209). Further: nearly all actives have a fitted effect of over 50% in size. In a few lines:
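Readout: CellTiter-Glo luminescence, 30 min at room temperature. System: HSE-bla HeLa cells, 1500/well, plated overnight. Treatment: compounds in DMSO, 5 h at 37 C.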

The nature of test [10]: qHTS assay for small molecule activators of the heat shock response signaling pathway (AID 743210; active means well fitted activation curve with a large enough effect in the signal ratio in the repeat runs, with a control signal flat, not every such curve was filed as active; the % refers to the signal ratio;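 further: HeLa cells with beta-lactamase reporter driven by heat shock elements; series mostly up to about 63 µM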). The essentials: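 Quantitative high-throughput format using an engineered HeLa line in which heat shock response elements drive beta-lactamase; after 5 h with compound, cells received a B/G FRET substrate and fluorescence was read.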

Sequence of Aryl hydrocarbon receptor (Homo sapiens) (P35869 whole entry, looked up): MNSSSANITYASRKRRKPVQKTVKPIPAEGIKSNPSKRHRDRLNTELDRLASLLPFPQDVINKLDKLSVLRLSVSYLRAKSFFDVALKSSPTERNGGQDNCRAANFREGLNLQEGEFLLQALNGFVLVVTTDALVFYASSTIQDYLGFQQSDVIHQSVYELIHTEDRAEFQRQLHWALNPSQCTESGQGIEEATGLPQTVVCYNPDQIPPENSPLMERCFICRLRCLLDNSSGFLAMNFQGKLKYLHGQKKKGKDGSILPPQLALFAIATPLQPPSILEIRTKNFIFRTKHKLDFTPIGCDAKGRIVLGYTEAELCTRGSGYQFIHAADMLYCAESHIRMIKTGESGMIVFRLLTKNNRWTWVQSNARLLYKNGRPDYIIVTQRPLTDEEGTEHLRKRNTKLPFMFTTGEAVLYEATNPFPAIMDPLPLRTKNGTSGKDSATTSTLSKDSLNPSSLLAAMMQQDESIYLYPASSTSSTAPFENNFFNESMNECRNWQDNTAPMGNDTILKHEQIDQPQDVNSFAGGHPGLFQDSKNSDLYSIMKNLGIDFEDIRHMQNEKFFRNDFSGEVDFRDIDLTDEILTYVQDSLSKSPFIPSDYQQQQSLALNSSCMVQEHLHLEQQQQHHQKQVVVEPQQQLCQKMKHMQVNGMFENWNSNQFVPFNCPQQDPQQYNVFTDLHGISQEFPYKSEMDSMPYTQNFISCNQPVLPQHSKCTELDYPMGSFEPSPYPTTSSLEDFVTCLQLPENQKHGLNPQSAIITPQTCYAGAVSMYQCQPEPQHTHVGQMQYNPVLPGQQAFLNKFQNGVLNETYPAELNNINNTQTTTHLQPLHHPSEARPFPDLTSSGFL

As to `CC(C)OC(=O)Nc1ccccc1`, the result in [1], in test [3], in [4], in [6], in test [8] and in [9] was inactive. Moreover, the compound was classed as inactive in test [10]. Further, the Potency entry in test [2], in test [5] and in test [7] was “inactive” in each case.

Turning to `COC(=O)NS(=O)(=O)c1ccc(N)cc1`, the result in [1], in [3], in test [4], in test [6], in test [8] and in test [9] was inactive. The Potency result in [2], in test [5] and in [7] was “inactive” each time.

`COP(N)(=O)SC` (centres undefined): the result in test [1], in test [3], in [4], in test [6], in test [8] and in test [9] was inactive. Further, in test [10], the outcome was inactive. Besides, the Potency result in test [2], in test [5] and in test [7] was “inactive” each time.

For `O=c1ccc(=O)[nH][nH]1`, the compound was classed as inactive in test [1], in test [3], in test [4], in test [6], in test [8] and in test [9]. In addition, the result in test [10] was inactive. The Potency result in [2], in test [5] and in test [7] was “inactive” throughout.

Regarding `CC(C)(C)OOC(=O)c1ccccc1`, the compound was called inactive in test [1], in test [3], in [4], in test [6], in [8] and in test [9]. The result in [10] was inactive. For the same compound, the Potency entry in test [2], in test [5] and in test [7] was “inactive” in each case.

For the compound `COCCl`, the compound was classed as inactive in [1], in test [3], in test [4], in test [6], in [8] and in [9]. Besides, the result in [10] was inactive. For the same compound, the Potency result in test [2], in test [5] and in [7] was “inactive” each time.

Turning to `CC(Br)C(=O)O` (centres undefined), the result in test [1], in [3], in [4], in [6], in [8] and in [9] was inactive. For the same compound, the call in [10] was inactive. The Potency result in test [2], in [5] and in test [7] was “inactive” throughout.

As for `CCC12COCN1COC2`, the result in test [1], in test [3], in test [4], in [6], in [8] and in [9] was inactive. Moreover, the outcome in test [10] was inactive. Besides, the Potency result in test [2], in test [5] and in test [7] was “inactive” each time.

With `CC(Oc1ccc(Cl)cc1Cl)C(=O)O` (centres undefined), the compound was classed as inactive in test [1], in test [3], in test [4], in [6], in test [8] and in test [9]. In addition, the compound was classed as inactive in test [10]. For the same compound, the Potency result in [2], in test [5] and in [7] was “inactive” in each case.

As to `Nc1ccccc1C(=O)O`, the call in test [1], in [3], in test [4], in test [6], in test [8] and in test [9] was inactive. Besides, in [10], the compound was classed as inactive. For the same compound, the Potency entry in test [2], in test [5] and in [7] was “inactive” throughout.

As for `Cc1ccccc1O`, the compound was classed as inactive in [1], in test [3], in [4], in test [6], in test [8] and in test [9]. Also, the call in [10] was inactive. Besides, the Potency result in [2], in test [5] and in [7] was “inactive” in each case.

Turning to `O=[N+]([O-])c1ccc([As](=O)(O)O)cc1`, the result in test [1], in test [3], in test [4], in test [6], in test [8] and in [9] was inactive. For the same compound, the outcome in test [10] was inactive. The Potency result in [2] and in test [5] was “inactive” throughout. Besides, the Potency in test [7] is 54.5 µM (active).

Take `O=NN1CCCCCCC1`: the call in test [1], in [3], in [4], in test [6], in test [8] and in [9] was inactive. Besides, the outcome in test [10] was inactive. For the same compound, the Potency result in test [2], in [5] and in test [7] was “inactive” throughout.

Take `Oc1ccccc1Cl`: the compound was classed as inactive in test [1], in [3], in [4], in [6], in test [8] and in [9]. Further, the result in [10] was inactive. Further, the Potency entry in test [2], in test [5] and in test [7] was “inactive” in each case.

As for `CC(C)=C[C@@H]1[C@@H](C(=O)OCc2coc(Cc3ccccc3)c2)C1(C)C`, the call in test [1], in [3], in test [4], in test [6], in test [8] and in test [9] was inactive. In test [10], the result was inactive. Moreover, the Potency entry in [2], in [5] and in [7] was “inactive” each time.

For `c1ccc(-c2ccccc2)cc1`, the result in test [1], in [3], in [4], in test [6], in [8] and in test [9] was inactive. In addition, the outcome in test [10] was inactive. The Potency result in test [2], in test [5] and in [7] was “inactive” each time.

On to `CCC[CH2][Sn]([Cl])([Cl])[Cl]`, for which the call in test [1], in [3], in [4], in [6], in test [8] and in [9] was inactive. Moreover, in test [10], the compound was called inactive. Moreover, the Potency result in test [2] and in test [5] was “inactive” throughout. In addition, in [7], the Potency is 1.1 µM (active) and 2.43 µM (active).

With `O=Cc1cccc(Oc2ccccc2)c1`, the compound was called inactive in test [1], in test [3], in test [4], in test [6], in test [8] and in test [9]. The outcome in test [10] was inactive. Also, the Potency result in [2], in test [5] and in test [7] was “inactive” each time.

`CCNc1nc(NC(C)C)nc(SC)n1`: the result in test [1], in test [3], in test [4], in test [6], in [8] and in [9] was inactive. Moreover, the compound was classed as inactive in [10]. In addition, the Potency result in test [2], in test [5] and in [7] was “inactive” throughout.

Regarding `c1ccc(OP(Oc2ccccc2)Oc2ccccc2)cc1`, the compound was classed as inactive in test [1], in [3], in test [4], in test [6], in [8] and in [9]. In addition, in [10], the compound was classed as inactive. Also, the Potency result in test [2], in test [5] and in [7] was “inactive” throughout.

In the case of `COC(=O)c1ccccc1N`, the result in test [1], in test [3], in test [4], in [6], in test [8] and in [9] was inactive. Also, in test [10], the call was inactive. The Potency result in test [2], in test [5] and in test [7] was “inactive” each time.

Take `O=NN1CCCC1`: the compound was classed as inactive in test [1], in test [3], in test [4], in [6], in test [8] and in test [9]. The compound was classed as inactive in test [10]. The Potency result in [2], in test [5] and in [7] was “inactive” in each case.

With `CC(C#N)CCC#N` (centres undefined), the outcome in test [1], in [3], in test [4], in [6], in [8] and in [9] was inactive. In addition, the outcome in test [10] was inactive. The Potency entry in test [2], in test [5] and in test [7] was “inactive” throughout.

In the case of `CCOP(OCC)OCC`, the compound was called inactive in test [1], in test [3], in [4], in [6], in test [8] and in test [9]. Besides, the call in test [10] was inactive. Besides, the Potency entry in [2], in test [5] and in [7] was “inactive” in each case.

In the case of `Cc1ccc(N)cc1N`, the compound was classed as inactive in test [1], in [3], in [4], in [6], in test [8] and in test [9]. The compound was classed as inactive in test [10]. In addition, the Potency in [2] is 21.1 µM (active) and 27.3 µM (active). In addition, the Potency entry in test [5] and in test [7] was “inactive” throughout.
